Hits are enriched below; roughly 19% of the tested compounds scored in any of these assays.
IL1B secr inh: inhibitors of inflammasome signaling (IL-1 beta secretion) | THP-1 LPS/ATP IL-1B secretion, AlphaLISA, 16 h; hits give low values | activity change, % at 57.5 µM | 360,000 tested, 4.7% active; in the data active = activity change below about -50%; inconclusive = mostly about -30% to -49%
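THP-1 cells pretreated 1 hr with compounds (up to 57.5 uM final), then stimulated with LPS (250 ng/mL final) plus ATP (1.25 mM final); secreted IL-1B measured by AlphaLISA after 16 hr, decreased signal indicating inhibition.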
HT1080NT lethal: kills 2HG-producing HT-1080-NT fibrosarcoma cells; AID 686970; 360,000 tested, 1.6% active; HT-1080-NT fibrosarcoma viability, CellTiter-Glo ATP luminescence, 48 h; Potency, µM (series often up to 46.1 µM), for the others: at the top dose activity, negative = less viability, most hits filed as cytotoxic;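 also: NT is the 2HG producing partner of a matched IDH1 knockdown line; potency is read from the fitted curve at half-maximal effect; 0% = DMSO-treated cells and -100% = media-only wells without cells; nearly all actives have a fitted effect of over 55% in size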
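Read-out is CellTiter-Glo luminescence after 10 minutes at room temperature, following 48 hours' compound treatment of HT-1080-NT cells (750 cells/well, RPMI, 5% FBS, 37 degrees C).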
TDP1 cell CPT: DT40-hTDP1 cell growth loss with CPT. chicken DT40 Tdp1-/-;hTDP1 cells + 20 nM CPT, ATP luminescence, 48 h. Potency, µM (titrated, usually from 46.2 µM), without a hit: at the highest dose activity change, negative = growth inhibition, most hits filed as inhibitors. 420,000 tested, 12% active. AID 686979; also: potency is read from the fitted curve at half-maximal effect; nearly all actives have a fitted effect of over 55% in size
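Chicken DT40 Tdp1-/- cells stably complemented with human TDP1 were seeded at 400 cells/well in medium containing 20 nM camptothecin, exposed to pin-transferred compounds, and grown at 37 °C for at least 48 hr. Viability was read as ATP luminescence.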
DT40 TDP1 no CPT: qHTS for Inhibitors of human tyrosyl-DNA phosphodiesterase 1 (TDP1): qHTS in cells in absence of CPT | DT40 Tdp1-/- hTDP1 cells, no CPT, ATP luminescence, 48 h | Potency, µM (doses to about 46.2 µM), for inactives: top-dose activity change, negative = growth inhibition, hits mostly inhibitors | 420,000 tested, 15% active; also: potency is read from the fitted curve at half-maximal effect; nearly all actives have a fitted effect of over 55% in size
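Cells were dispensed at 400 per well, compounds added by pin tool, plates incubated ≥48 hr at 37 °C, then CellTiter-Glo added for 30 min at room temperature before luminescence reading. Line: DT40 Tdp1-/- complemented with hTDP1; camptothecin omitted.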
HT1080 IDH1KD tx: HT-1080 IDH1 knockdown cell toxicity (counter line); HT-1080 IDH1 knockdown viability, ATP luminescence, 48 h; Potency, µM (top dose mostly 46.1 µM), for inactives: at the top dose activity, negative = toxicity, hits mostly cytotoxic; 360,000 tested, 2% active; AID 686971;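 also: potency is read from the fitted curve at half-maximal effect; 0% = DMSO wells and -100% = cell-free medium wells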
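Assay cells: HT-1080 with IDH1 knockdown, 750 per well, RPMI/5% FBS. Exposure: 48 h at 37 °C following 2 h pre-incubation. Read: CellTiter-Glo luminescence; fitted concentration-response, curve class assigned.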
* marks the source's active call; other numbers are inactive results; u = inconclusive; x = no result given. Unless noted, calls follow the shape of the dose curve; as a rule, active = well fitted curve in the direction sought with a large enough effect; inconclusive = small, poorly fitted or top-dose-only effect, or another doubt; inactive = no such curve, though single readings can be large; an effect the other way counts as inactive or inconclusive. Unless noted, % is scaled to controls: 0 for no effect and ±100 for the full control effect.

SMILES	IL1B secr inh	HT1080NT lethal	TDP1 cell CPT	DT40 TDP1 no CPT	HT1080 IDH1KD tx
Cc1ccc(SC2=NS(=O)(=O)c3ccccc32)c(C)c1	x	x	1.4µM*	1.3µM*	x
Cc1nc2ccn(Cc3ccccc3)c(=O)c2cc1C(=O)N1CCN(c2ccccc2)CC1	12	u	-24%	-16%	-4%
Cc1nnc(NC(=O)CCS(=O)(=O)c2ccccc2)s1	-93*	u	16µM*	u	u
COc1ccc(OCc2nc3c4cc(OC)c(OC)cc4nc(=S)n3[nH]2)cc1	21	0%	6.5µM*	6.5µM*	-16%
CCOc1ccc(S(=O)(=O)NC(C)C(=O)NCc2ccc3c(c2)OCO3)cc1 (stereo unspecified)	-1	0%	-36%	-19%	-10%
COc1ccccc1N(C)S(=O)(=O)c1ccc(C(=O)NCc2ccc3c(c2)OCO3)cc1	1	-20%	-14%	23µM*	-2%
COc1ccc(-c2ccc3oc(-c4ccc(OC)cc4)c(-c4ccc(OC)cc4)c3c2)cc1	12	11%	u	u	23%
CC(=O)N1c2ccc(S(=O)(=O)N3CCCC(C(=O)Nc4ccc(F)cc4)C3)cc2CC1C (stereo unspecified)	-5	-4%	u	23µM*	-15%
COc1ccc(-c2cc(C(=O)N3CC(C)CC(C)C3)c3ccccc3n2)cc1OC (stereo unspecified)	-14	0%	u	u	-1%
Cc1ccc(C(=O)CN2C(=O)c3ccccc3S2(=O)=O)cc1	13	10%	28%	7%	-3%
Cc1nnc(N/N=C\c2ccc(-c3ccccc3[N+](=O)[O-])o2)n1N	103	0%	u	u	-11%
O=[N+]([O-])c1ccc(-c2cc(-c3ccncc3)nc3ccc4ccccc4c23)cc1	11	0%	-22%	-20%	u
CC1(C)N=C(N)N=C(N)N1c1cccc(C(=O)O)c1	-3	13%	-4%	-5%	-2%
COc1ccc(NC(=O)CSC2=Nc3ccccc3C3=NC(CC(=O)NCCc4ccccc4)C(=O)N23)cc1 (stereo unspecified)	x	x	-17%	-14%	x
CCOC(=O)c1[nH]c2c(c1C)C(=O)CC(c1ccc(F)cc1)C2 (stereo unspecified)	126	2.1µM*	0.73µM*	0.65µM*	2.9µM*
Cc1ccc(/C=N/NC(=O)c2cccs2)s1	-4	-1%	-20%	-8%	1%
Cc1ccc(COC(=O)c2cccc(S(=O)(=O)N3CCCCC3)c2)cc1	3	-9%	-3%	u	-4%
Cc1ccc(/C([O-])=C(/C(=S)NCc2ccc3c(c2)OCO3)[n+]2ccc(N(C)C)cc2)c(C)c1	-68*	-4%	u	u	-4%
CCC1SC(C)C/C(=N/NC(N)=O)C1C (stereo unspecified)	5	2%	23%	8%	2%
COc1ccccc1OCCCCN1CCCCC1	18	1%	-2%	7%	2%
NSc1nc(N)c2nc(-c3ccccc3)c(-c3ccccc3)nc2n1	-51*	-7%	u	26µM*	-5%
CCOc1ccc(-c2cc(C(=O)N3CCC(C)CC3)c3ccccc3n2)cc1	-6	2%	u	u	9%
COc1cc2c(cc1OC)C(c1cccc([N+](=O)[O-])c1)N(C(=O)c1ccccc1C(=O)O)CC2 (stereo unspecified)	-58*	15%	1%	-4%	19%
COc1cccc(CNS(=O)(=O)c2ccc3c(c2)CCN3C(=O)C2CC2)c1	11	0%	u	u	-15%
CCn1ccnc1CN1CCCCC1C(=O)Nc1ccc(Oc2cccnc2)cc1 (stereo unspecified)	-12	u	u	u	u
